Test results from PubChem BioAssay (EPA / NIEHS).
Active and inactive are the calls of the source. The calls were made as follows: active = hit-call score of the fitted dose curve at least 0.9, where 1 is the maximum; inactive = score below 0.9.

What was measured:
[1] = CCTE_Harrill_HTTr_Viability_MCF7: CCTE's 6-hour Cell Viability Assessment for the High-Throughput Transcriptomics (HTTr) Platform, in MCF-7 cells cultured in DMEM + 10% fetal bovine serum, Harrill Lab (AID 2284010)
How it was run: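 Propidium iodide exclusion, imaged by high-content analysis, gauged viability after a six-hour exposure across eight concentrations. Cells were MCF-7 grown in DMEM with 10% fetal bovine serum; fits run in both directions against DMSO.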

[2] = CCTE_Harrill_HTTr_Apoptosis_MCF7: CCTE's 6-hour Apoptosis Assessment for the High-Throughput Transcriptomics (HTTr) Platform, in MCF-7 cells cultured in DMEM + 10% fetal bovine serum, Harrill Lab (AID 2284011)
How it was run: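 Read-out: CellEvent Caspase 3/7 Green signal by high content imaging, gain-of-signal indicating apoptosis. MCF-7 cells, DMEM + 10% FBS, eight-point dilution series, 6 h exposure. Curves fitted bidirectionally relative to DMSO negative control.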

Row | Structure (SMILES) | outcome [1] | outcome [2]
1 | C=C1CCC2CC1C2(C)C (stereo unspecified) | inactive | inactive
2 | O=c1ccc2ccc(O)cc2o1 | inactive | inactive
3 | OCCS | inactive | inactive
4 | Cc1ccc2[nH]c3cc4c(=O)c5cc(C)ccc5[nH]c4cc3c(=O)c2c1 | inactive | inactive
5 | CC1CN(c2cc3c(cc2F)c(=O)c(C(=O)O)cn3-c2ccc(F)cc2F)CCN1 (stereo unspecified) | inactive | inactive
6 | C=O.C=O.C=O.C=O.C=O.[Fe] | inactive | inactive
7 | Clc1ccc(-c2nc3sccn3c2/C=N/OCc2ccc(Cl)c(Cl)c2)cc1 | inactive | inactive
8 | CC(=O)C(O)O | inactive | inactive
9 | CCCCCCCCOC(=O)c1ccccc1C(=O)O | inactive | inactive
10 | O=CO | inactive | inactive
11 | Nc1c(S(=O)(=O)O)cc(Nc2ccccc2)c2c1C(=O)c1ccccc1C2=O | inactive | inactive
12 | CCCCCC1=C(C)CCC1=O | inactive | inactive
13 | CCCCCCCCCCCCCCCC=O | inactive | inactive
14 | O=c1cc(-c2ccccc2)oc2c1ccc1ccccc12 | inactive | inactive
15 | CCCCc1nc(Cl)c(CO)n1Cc1ccc(-c2ccccc2-c2nnn[nH]2)cc1 | inactive | inactive
16 | CC(=O)C(=NNc1ccc(-c2ccc(NN=C(C(C)=O)C(=O)Nc3ccc(C)cc3C)c(Cl)c2)cc1Cl)C(=O)Nc1ccc(C)cc1C | inactive | inactive
17 | Cc1ncc(C[n+]2csc(CCO)c2C)c(N)n1 | inactive | inactive
18 | Cc1cc(N=Nc2c(O)ccc3ccccc23)c(S(=O)(=O)O)cc1Cl | inactive | inactive
